Inconclusive results are not listed. Activity calls are given as the source filed them. Unless noted, calls follow the shape of the dose curve; as a rule, active = well fitted curve in the direction sought with a large enough effect in the repeat runs; inconclusive = weak or mixed curves; inactive = no such curve, though single readings can be large; an effect the other way counts as inactive or inconclusive.
Experiments:
[1] = qHTS assay to identify small molecule antagonists of the estrogen receptor alpha (ER-alpha) signaling pathway using the BG1 cell line in the presence of 0.1 nM 17-beta-estradiol - cell viability counter screen (AID 1259241); also: nearly all actives have a fitted effect of over 40% in size
Outline: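 Viability in VM7Luc4E2 cells after 22 hr compound exposure under 0.1 nM 17beta-estradiol stimulation, by CellTiter-Fluor.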

[2] = qHTS assay to identify small molecule antagonists of the androgen receptor (AR) signaling pathway using the MDA cell line in the presence of 0.5 nM R1881 - cell viability counter screen (AID 1259242); also: nearly all actives have a fitted effect of over 45% in size
Outline: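 Live-cell protease activity was measured by CellTiter-Fluor fluorescence after 30 min. Before that, MDA-kb2 MMTV-luciferase cells had 16 hr at 37C without CO2, exposed to test compounds and 0.5 nM R1881 final.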

[3] = target: Androgen receptor (Homo sapiens) (UniProt P10275); assay: qHTS assay to identify small molecule antagonists of the androgen receptor (AR) signaling pathway using the MDA cell line in the presence of 0.5 nM R1881 (AID 1259243); also: nearly all actives have a fitted effect of over 50% in size; also: potency is read from the fitted curve at half-maximal effect
Sequence of Androgen receptor (Homo sapiens) (P10275 whole entry, looked up): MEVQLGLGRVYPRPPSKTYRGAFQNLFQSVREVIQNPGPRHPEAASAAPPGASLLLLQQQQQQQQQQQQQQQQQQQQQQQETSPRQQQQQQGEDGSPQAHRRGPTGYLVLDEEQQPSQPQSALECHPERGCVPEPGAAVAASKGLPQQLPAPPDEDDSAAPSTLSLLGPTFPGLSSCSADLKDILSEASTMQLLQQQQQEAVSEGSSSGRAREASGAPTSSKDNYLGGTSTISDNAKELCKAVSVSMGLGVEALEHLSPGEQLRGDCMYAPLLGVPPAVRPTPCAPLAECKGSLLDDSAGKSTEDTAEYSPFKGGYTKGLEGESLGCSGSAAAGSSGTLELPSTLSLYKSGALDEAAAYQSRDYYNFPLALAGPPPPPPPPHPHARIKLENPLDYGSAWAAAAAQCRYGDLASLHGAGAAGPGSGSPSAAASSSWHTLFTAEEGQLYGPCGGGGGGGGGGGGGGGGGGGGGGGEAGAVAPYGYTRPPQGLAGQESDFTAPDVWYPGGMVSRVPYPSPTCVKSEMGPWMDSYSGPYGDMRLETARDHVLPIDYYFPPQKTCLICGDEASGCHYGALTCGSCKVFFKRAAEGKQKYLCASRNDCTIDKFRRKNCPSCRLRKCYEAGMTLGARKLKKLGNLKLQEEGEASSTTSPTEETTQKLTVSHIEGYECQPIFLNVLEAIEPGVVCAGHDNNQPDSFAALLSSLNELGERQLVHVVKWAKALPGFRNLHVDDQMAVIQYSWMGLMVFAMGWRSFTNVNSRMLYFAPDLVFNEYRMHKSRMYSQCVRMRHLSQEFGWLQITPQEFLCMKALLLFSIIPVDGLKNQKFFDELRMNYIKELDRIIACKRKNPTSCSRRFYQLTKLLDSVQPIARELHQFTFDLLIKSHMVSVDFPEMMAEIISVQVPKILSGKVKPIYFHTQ
Outline: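 Luminescent reporter readout (ONE-Glo, 30 min, room temperature) after 16 hr co-treatment of MDA-kb2 cells with test compounds and 0.5 nM R1881 final, at 37C without CO2. The MMTV-driven luciferase responds to both AR and GR.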

[4] = qHTS assay to identify small molecule HDAC inhibitors (AID 1259364); also: top concentration of the series differs between compounds; nearly all actives have a fitted effect of over 45% in size
Outline: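 Luminescence read after 30 min room-temperature HDAC-Glo incubation measures cellular class I/II HDAC activity. Compounds were applied for 2 hr at 37 C to HCT-116 wild-type cells seeded the day before.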

[5] = qHTS assay to identify small molecule HDAC inhibitors - cell viability counter screen (AID 1259365); also: series mostly up to about 92 µM; nearly all actives have a fitted effect of over 50% in size
Outline: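 Cytotoxicity was gauged in wild-type HCT-116 cells after a brief 2hr treatment with DMSO-dissolved compounds at 37C and 5% CO2, using CellTiter-Glo luminescence developed for 30min at room temperature.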

[6] = qHTS assay to identify small molecule agonists of the sonic hedgehog signaling (Shh) pathway - cell viability counter screen (AID 1259366); also: nearly all actives have a fitted effect of over 50% in size
Outline: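 Stable Gli1-Luc NIH/3T3 clone, 2,000 cells/well. Compound exposure 24hr at 37C. Read-out: CellTiter-Fluor fluorescence.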

[7] = qHTS assay to identify small molecule antagonists of the sonic hedgehog signaling (Shh) pathway - cell viability counter screen (AID 1259367); also: nearly all actives have a fitted effect of over 55% in size
Outline: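 Tox21 library chemicals were tested on a Gli1-Luc NIH/3T3 clone (2,000 cells/well) stimulated by conditioned medium; viability was quantified as fluorescence from CellTiter-Fluor reagent added at 23 hr.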

[8] = qHTS assay to identify small molecule agonists of the sonic hedgehog signaling (Shh) pathway (AID 1259368; calls by dose curve;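 also: NIH/3T3-derived 3T3Gli1-Luc cells carrying a stable Gli1-driven firefly luciferase reporter; series mostly up to about 92 µM; nearly all actives have a fitted effect of over 15% in size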)
Outline: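 Luminescence was read after 30 min at room temperature with luciferase reagent. Before that, 3T3Gli1-Luc cells (NIH/3T3 clone, stable Gli1-Luc reporter; 2,000/well) were exposed to compounds for 24 hr at 37C, 5% CO2, compounds being added 4 hr post-plating.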

[9] = qHTS assay to identify small molecule antagonists of the sonic hedgehog signaling (Shh) pathway (AID 1259369; calls by dose curve; also: nearly all actives have a fitted effect of over 45% in size; also: potency is read from the fitted curve at half-maximal effect)
Outline: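 Antagonist mode: compound added to 3T3 Gli1-Luc cells followed by conditioned-medium stimulation, 24 h at 37 C, 5% CO2. Inhibition taken as loss of Gli1-driven luciferase luminescence.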

[10] = target: Estrogen receptor beta (Homo sapiens) (UniProt Q92731); assay: qHTS assay to identify small molecule agonists of the estrogen receptor beta (ER-beta) signaling pathway (AID 1259377; active = well fitted activation curve with a large enough effect in the signal ratio in the repeat runs, not every such curve was filed as active; the % refers to the signal ratio)
Sequence of Estrogen receptor beta (Homo sapiens) (Q92731 whole entry, looked up): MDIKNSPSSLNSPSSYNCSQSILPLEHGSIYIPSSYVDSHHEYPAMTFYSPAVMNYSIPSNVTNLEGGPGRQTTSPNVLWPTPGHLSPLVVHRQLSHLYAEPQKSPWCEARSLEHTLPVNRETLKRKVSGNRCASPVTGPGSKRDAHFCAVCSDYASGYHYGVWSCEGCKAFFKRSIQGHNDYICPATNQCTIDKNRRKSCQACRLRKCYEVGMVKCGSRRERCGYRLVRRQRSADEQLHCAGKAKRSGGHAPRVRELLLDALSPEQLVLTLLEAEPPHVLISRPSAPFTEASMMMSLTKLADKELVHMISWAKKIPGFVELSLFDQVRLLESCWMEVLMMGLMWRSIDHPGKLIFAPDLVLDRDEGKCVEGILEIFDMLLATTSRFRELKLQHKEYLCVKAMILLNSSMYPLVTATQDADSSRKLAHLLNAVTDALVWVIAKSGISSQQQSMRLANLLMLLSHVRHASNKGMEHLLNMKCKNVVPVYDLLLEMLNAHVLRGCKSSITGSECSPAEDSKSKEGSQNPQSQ
Outline: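 Measured by fluorescence intensity from a B/G FRET beta-lactamase substrate (2 h, room temperature) in ER-beta-UAS-bla HEK293T cells treated with DMSO-dissolved compounds for 16 hr at 37C and 5% CO2.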

[11] = target: Estrogen receptor beta (Homo sapiens) (UniProt Q92731); assay: qHTS assay to identify small molecule antagonists of the estrogen receptor beta (ER-beta) signaling pathway (AID 1259378; active = well fitted inhibition curve with a large enough effect in the signal ratio in the repeat runs, not every such curve was filed as active; the % refers to the signal ratio)
Outline: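 ER-beta-UAS-bla HEK293T cells in 2% charcoal-stripped FBS medium treated with compound plus 1nM final 17-beta-estradiol for 16 hr at 37C. Beta-lactamase reporter read by FRET substrate fluorescence after 2 hours at room temperature.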

[12] = qHTS assay to identify small molecule agonists of the androgen receptor (AR) signaling pathway in the presence of an antagonist - cell viability counter screen (AID 1259379);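 also: MDA-kb2 human breast cancer cells carrying an MMTV luciferase reporter; series mostly up to about 92 µM; nearly all actives have a fitted effect of over 25% in size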
Outline: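 Cytotoxicity counter-screen run in the same wells as the nilutamide-challenged (3.0 µM final) AR agonist assay in MDA-kb2 cells. Compounds tested at 15 concentrations for 16 h, 37 °C without CO2; CellTiter-Fluor fluorescence read.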

[13] = qHTS assay to identify small molecule agonists of the estrogen receptor beta (ER-beta) signaling pathway - cell viability counter screen (AID 1259380); also: nearly all actives have a fitted effect of over 30% in size
Outline: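 Cell viability counter screen: CellTiter-Glo luminescence (30 min, room temperature) measured in the same wells as the beta-lactamase readout, after 16 hr compound exposure at 37C of ER-beta-bla HEK293T cells in 2% charcoal-stripped FBS medium.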

[14] = target: Androgen receptor (Homo sapiens) (UniProt P10275); assay: qHTS assay to identify small molecule agonists of the androgen receptor (AR) signaling pathway in the presence of an antagonist (AID 1259381; calls by dose curve; also: nearly all actives have a fitted effect of over 15% in size)
Outline: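 Agonist-mode confirmation run against 3.0 uM final nilutamide: compounds titrated at 15 concentrations onto MDA-kb2 MMTV-luciferase reporter cells. Luminescence measured with ONE-Glo following 16 hr incubation, 37C, 0% CO2.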

[15] = qHTS assay to identify small molecule antagonists of the estrogen receptor beta (ER-beta) signaling pathway - cell viability counter screen (AID 1259382); also: series mostly up to about 92 µM; nearly all actives have a fitted effect of over 55% in size
Outline: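 Cytotoxicity was measured in the same wells by CellTiter-Glo luminescence after 30 min at room temperature. Cells were ER-beta-bla HEK293T in charcoal-stripped serum, given compound together with 1 nM E2 and incubated 16 h at 37C.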

[16] = target: Estrogen receptor (Homo sapiens) (UniProt P03372); assay: qHTS assay to identify small molecule agonists of the estrogen receptor alpha (ER-alpha) signaling pathway in the presence of an antagonist (AID 1259383; calls by dose curve; also: top concentration of the series differs between compounds; nearly all actives have a fitted effect of over 15% in size)
Sequence of Estrogen receptor (Homo sapiens) (P03372 whole entry, looked up): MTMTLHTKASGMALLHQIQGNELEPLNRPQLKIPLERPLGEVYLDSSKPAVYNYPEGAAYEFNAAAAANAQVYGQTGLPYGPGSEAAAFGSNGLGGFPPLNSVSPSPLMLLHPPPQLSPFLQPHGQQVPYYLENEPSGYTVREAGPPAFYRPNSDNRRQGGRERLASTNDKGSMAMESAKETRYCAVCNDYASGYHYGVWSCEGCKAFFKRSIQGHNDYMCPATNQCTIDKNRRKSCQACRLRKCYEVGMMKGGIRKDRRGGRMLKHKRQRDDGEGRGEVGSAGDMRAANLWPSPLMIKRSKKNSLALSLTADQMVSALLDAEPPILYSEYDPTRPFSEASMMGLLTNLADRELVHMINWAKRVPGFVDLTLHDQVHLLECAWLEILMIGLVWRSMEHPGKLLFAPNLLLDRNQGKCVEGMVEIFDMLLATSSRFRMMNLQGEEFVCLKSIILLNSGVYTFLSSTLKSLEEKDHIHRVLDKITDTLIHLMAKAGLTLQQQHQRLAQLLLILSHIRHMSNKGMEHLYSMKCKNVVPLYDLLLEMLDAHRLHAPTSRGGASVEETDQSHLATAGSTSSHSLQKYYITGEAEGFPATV
Outline: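 Agonist-mode confirmation run in the presence of 10.0nM (final) ICI-182,780 antagonist. The reporter was ERE-driven luciferase in VM7Luc4E2 cells, grown in charcoal-stripped serum. Cells were exposed to 15-concentration compound series for 22hr, then ONE-Glo luminescence was read.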

[17] = qHTS assay to identify small molecule agonists or antagonists of the thyroid stimulating hormone receptor (TSHR) signaling pathway - wild type cell line counter screen (AID 1259384; calls by dose curve)
Outline: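 Wild-type Hek293 cells, 800/well, 18 h at 37C, then compound with Ro20-1724 for 30 min RT. cAMP by HTRF (cAMP-d2/anti-cAMP cryptate), 1 h RT, fluorescence read. 15 concentrations, triplicates.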

[18] = target: Thyrotropin receptor (Homo sapiens) (UniProt P16473); assay: qHTS assay to identify small molecule antagonists of the thyroid stimulating hormone receptor (TSHR) signaling pathway (AID 1259385; calls by dose curve; also: nearly all actives have a fitted effect of over 20% in size)
Sequence of Thyrotropin receptor (Homo sapiens) (P16473 whole entry, looked up): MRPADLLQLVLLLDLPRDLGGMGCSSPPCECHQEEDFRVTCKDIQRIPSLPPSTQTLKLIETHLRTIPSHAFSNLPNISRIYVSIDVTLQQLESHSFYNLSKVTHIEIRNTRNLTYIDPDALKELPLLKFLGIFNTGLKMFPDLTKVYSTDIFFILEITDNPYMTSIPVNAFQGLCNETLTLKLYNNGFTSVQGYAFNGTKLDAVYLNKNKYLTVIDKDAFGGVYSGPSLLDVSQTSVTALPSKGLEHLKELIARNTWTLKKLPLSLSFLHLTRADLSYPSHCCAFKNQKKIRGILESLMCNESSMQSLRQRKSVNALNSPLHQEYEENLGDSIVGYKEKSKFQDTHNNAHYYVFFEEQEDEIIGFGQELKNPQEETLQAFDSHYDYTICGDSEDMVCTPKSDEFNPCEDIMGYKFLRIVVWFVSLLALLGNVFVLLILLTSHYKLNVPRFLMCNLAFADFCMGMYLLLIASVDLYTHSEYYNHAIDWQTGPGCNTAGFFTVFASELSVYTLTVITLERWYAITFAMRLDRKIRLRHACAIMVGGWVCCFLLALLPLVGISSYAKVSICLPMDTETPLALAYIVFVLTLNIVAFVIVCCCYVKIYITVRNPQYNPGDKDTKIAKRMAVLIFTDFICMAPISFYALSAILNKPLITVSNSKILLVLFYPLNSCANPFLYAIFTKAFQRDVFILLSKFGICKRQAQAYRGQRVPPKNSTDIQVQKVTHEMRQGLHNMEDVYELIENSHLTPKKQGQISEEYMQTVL
Outline: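 TSHR-HEK293 cells (800/well) plated 18 h, then compounds with Ro20-1724 and TSH at 1.5 ng/mL final, 30 min at room temperature. cAMP quantified by HTRF (cAMP-d2/anti-cAMP-cryptate, 1 h); 15 concentrations in triplicate.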

[19] = target: Estrogen receptor (Homo sapiens) (UniProt P03372); assay: qHTS assay to identify small molecule antagonists of the estrogen receptor alpha (ER-alpha) signaling pathway using the BG1 cell line in the presence of 0.1 nM 17-beta-estradiol (AID 1259244); also: nearly all actives have a fitted effect of over 50% in size
Outline: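 Luciferase luminescence (ONE-Glo, 30 min at room temperature) was read after 22 hr at 37C exposure to compounds plus 17beta-estradiol at 0.1 nM final. Cells were VM7Luc4E2 with endogenous ER-alpha and an ERE-driven luciferase, pre-cultured 5 days in hormone-depleted medium.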

[20] = qHTS assay to identify small molecule phospholipidosis (PLD) inducers (AID 1259344; active = well fitted curve in the direction sought with a large enough effect; an effect the other way counts as inactive or inconclusive; also: potency is read from the fitted curve at half-maximal effect)
Outline: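 Image-based: LipidTOX Red pit count/intensity per well and per cell; HepG2, 24 h compound at 37 C, PFA fixation, Hoechst counterstain.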

Measured: Potency

CCCCOC(O)CC (centres undefined)
not listed: [19] | [20]
inactive: all other assays above

C=C(C)C(=O)OC(C)C
not listed: [4] | [20]
inactive: all other assays above

CCC(C)N(C)C(=O)c1cc2ccccc2c(-c2ccccc2Cl)n1 (centres undefined)
active: [3] 28 µM
not listed: [6] | [7] | [10] | [11] | [13] | [20]
inactive: all other assays above

CC(C)c1ccc2c(C(C)C)cc(C(C)C)c(S(=O)(=O)O)c2c1
not listed: [4] | [10] | [11] | [13] | [20]
inactive: all other assays above

CCCCCCCC/C=C\CCCCCCCC(N)=O
not listed: [11] | [13] | [16] | [17] | [19] | [20]
inactive: all other assays above

O=C(Cl)c1ccc([N+](=O)[O-])cc1
not listed: [9] | [10] | [20]
inactive: all other assays above

CC(C)CCCC(C)CCO (centres undefined)
active: [9] 61.1 µM
not listed: [10] | [17] | [19] | [20]
inactive: all other assays above

CN1CCN(C2=Nc3ccccc3Sc3ccc(Cl)cc32)CC1
active: [20] 11.2 µM
not listed: [10] | [16] | [19]
inactive: all other assays above

Cc1cc(NC(=O)C(=O)O)cc(C)c1Oc1ccc(O)c2c1CCC2
not listed: [9] | [10] | [11] | [13] | [17] | [18] | [20]
inactive: all other assays above

CCCOc1ccc2nc(NC(=O)OC)[nH]c2c1
not listed: [4] | [8] | [10] | [11] | [17] | [18] | [19]
inactive: all other assays above

CCOc1nc2cccc(C(=O)O)c2n1Cc1ccc(-c2ccccc2-c2nn[nH]n2)cc1
not listed: [13] | [17]
inactive: all other assays above

COC(=O)CSc1cc(N=c2sc(=O)n3n2CCCC3)c(F)cc1Cl
not listed: [11] | [12] | [16] | [19] | [20]
inactive: all other assays above

COCCOCCOCCOCCOC
not listed: [13] | [15] | [20]
inactive: all other assays above

CCN(CC)CCOC(=O)C1(c2ccccc2)CCCC1
not listed: [4] | [19]
inactive: all other assays above

O=C1Nc2cc(Cl)ccc2Oc2ccccc21
active: [3] 4.22 µM
not listed: [11] | [12] | [19] | [20]
inactive: all other assays above
